Only some compounds are listed: those with a hit (about 21% of all), similar ones and a draw of the others.
NS1 inh: influenza NS1 inhibition. Potency, µM (series often up to 46.1 µM), for inactives: top-dose activity, positive = more growth. 0.4% of 270,000 active. AID 2326; calls by dose curve; also: potency is read from the fitted curve at half-maximal effect; actives are rising curves; nearly all actives have a fitted effect of over 50% in size
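Recovery from NS1-induced slow growth read by OD600 in budding yeast switched to galactose assay medium (pH 6.0, -URA) at 1:100 dilution. Compound 23 nl per well; the matching strain lacking NS1 serves as control.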
Shiga toxin inh: blocks Shiga toxin action in Vero cells; 9.2% of 290,000 active; inhibition, % at 38.7 µM; AID 2315; Vero cells, Shiga toxin protein synthesis inhibition reporter; in the data active = inhibition mostly above about 28%, no sharp cut-off; inactive = mostly below about 43%; also: 0% is about no effect
Giardia FBPA inh: inhibitors of Giardia lamblia fructose-1,6-bisphosphate aldolase | AID 2451 | purified Giardia FBPA | 0.71% of 290,000 active | Potency, µM (top dose mostly 59.6 µM), for inactives: at the highest dose activity, negative = inhibition, actives largely listed as inhibitors | A8B2U2; also: potency is read from the fitted curve at half-maximal effect; % is scaled to controls: 0 for no effect and ±100 for the full control effect; nearly all actives have a fitted effect of over 55% in size
Target sequence (A8B2U2 whole entry, looked up): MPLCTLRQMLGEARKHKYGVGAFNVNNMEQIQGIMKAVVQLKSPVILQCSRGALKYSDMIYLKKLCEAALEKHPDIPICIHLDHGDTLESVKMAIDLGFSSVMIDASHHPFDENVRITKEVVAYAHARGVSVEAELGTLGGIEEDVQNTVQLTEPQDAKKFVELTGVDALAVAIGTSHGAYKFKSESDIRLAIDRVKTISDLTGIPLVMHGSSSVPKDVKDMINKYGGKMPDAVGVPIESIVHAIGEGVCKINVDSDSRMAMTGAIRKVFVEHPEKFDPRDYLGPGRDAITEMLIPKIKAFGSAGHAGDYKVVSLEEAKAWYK
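Giardia FBPA (40 nM reagent) was preincubated 10 min at RT with compound (up to 57.5 uM final), then substrate plus GAPDH/TPI/NAD/arsenate coupling system with diaphorase/resazurin was added; resorufin fluorescence (525/598 nm) was read after 20 min.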
Pf growth 96h: P. falciparum growth inhibition at 96 hours | 6.9% of 320,000 active | Potency, µM (top dose mostly 28.7 µM), for inactives: at the top dose activity change, negative = inhibition, hits mostly inhibitors | P. falciparum luciferase reporter growth, 96 h; also: potency is read from the fitted curve at half-maximal effect; % is scaled to controls: 0 for no effect and ±100 for the full control effect
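96 h incubation, 37 C, 5% CO2, of luciferase-reporter P. falciparum-infected RBCs (2% hematocrit, 0.05% parasitemia final) with test compounds; endpoint luminescence.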
Pf growth 48h: inhibits P. falciparum growth in the first generation, 48 h; P. falciparum luciferase growth in erythrocytes, 48 h; Potency, µM (top dose mostly 28.7 µM), without a hit: top-dose activity change, negative = inhibition, hits mostly inhibitors; 5.9% of 310,000 active; also: potency is read from the fitted curve at half-maximal effect; % is scaled to controls: 0 for no effect and ±100 for the full control effect
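Luminescence readout; reporter = integrated firefly luciferase in P. falciparum. RBC culture at 2% hematocrit, 0.1% parasitemia final, 37 C/5% CO2; decreased signal taken as growth inhibition.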
Cycloheximide cs: counter-screen hit for Shiga toxin inhibitors, cycloheximide; cell reporter, cycloheximide protein synthesis inhibition counterscreen; max response, %; 12% of 300,000 active; AID 2314; in the data active = max response mostly above about 13%, no sharp cut-off; inactive = mostly below about 14%; also: read at 38.3 µM for the half of the compounds with a filed dose; 0% is about no effect
* marks the source's active call; other numbers are inactive results; u = inconclusive; x = not tested or not shown; + = active, no number; [ ] = dose if it differs, or a comment. Unless noted, calls follow the shape of the dose curve; as a rule, active = well fitted curve in the direction sought with a large enough effect; inconclusive = small, poorly fitted or top-dose-only effect, or another doubt; inactive = no such curve, though single readings can be large; an effect the other way counts as inactive or inconclusive.

SMILES	NS1 inh	Shiga toxin inh	Giardia FBPA inh	Pf growth 96h	Pf growth 48h	Cycloheximide cs
COc1ccc(-c2cc(-c3ccccc3)nc(=O)[nH]2)cc1	-5.2%	7.9	-7.7%	-29.1%	-14.6%	4.4
NC(=S)Nc1ccc(S(=O)(=O)c2ccc(NC(N)=S)cc2)cc1	13.1%	-8.2	-10.8%	1.8%	-4.5%	-2.2
CCCCCCCCCCCCCCCC(=O)N[C@@H](COP(=O)(O)O)C(=O)O	x	-15.0	u	x	x	-7.9
COc1ccc(OC)c(N(CC(=O)NC2CCCC2)S(=O)(=O)c2ccc(OC)c(OC)c2)c1	-2.3%	-18.4	x	5.86µM*	u	6.2
COc1ccc(OCC(=O)Nn2c(-c3ccc(C)cc3)nc3ccccc3c2=O)cc1	9.2%	-19.5	4.5%	-7.3%	26.7%	-3.8
CCc1ccc(NC(=O)CCC(=O)Nc2nnc(C(C)C)s2)cc1	11.0%	10.1	10.6%	23.6%	-4.6%	0.5
COc1ccc(C(CC(=O)N2CCCC2)c2c(OC)cc(OC)c3ccc(=O)oc23)cc1 (stereo unspecified)	0.0%	-12.3	7.4%	u	u	-3.0
COc1ccc(OCCSc2n[nH]c(N)n2)cc1	-0.9%	48.5	5.1%	x	22.3%	31.2*
C=CCN=Cc1c(C)[nH]n(-c2ccccc2)c1=O	x	93.5*	-0.2%	25.7%	176.6%	22.1*
Cc1cccn2c(=O)c3cc(C(=O)NC4CCCCCC4)sc3nc12	6.0%	21.2	14.7%	u	u	-5.0
CCC(=O)Nc1c(C)c(CC)nc2ccccc12	-10.1%	-9.6	0.5%	-17.1%	u	1.2
N#Cc1ccsc1NC(=O)C1CC(=O)N(Cc2ccccc2)C1 (stereo unspecified)	x	x	x	28.6%	-3.4%	x
COc1ccc(C(=O)OCC(=O)NCC2CCCCC2)cc1F	x	x	x	-3.1%	u	x
CN1C(=O)C(=Cc2ccccc2OCCOc2ccc([N+](=O)[O-])cc2)C(=O)N(C)C1=O	x	21.5	-16.0%	11.7µM*	3.8%	20.6
COC(=O)NC(c1ccco1)C(C(C)=O)C(=O)OC (stereo unspecified)	x	x	-8.8%[12.9 µM]	x	x	x
COc1ccc(N2C(=O)CC(c3ccc([N+](=O)[O-])cc3)C2=O)cc1 (stereo unspecified)	-2.0%	-3.2	3.5%	20.7%	12.9%	1.2
COC(=O)NC(c1cccc(C)c1)[C@@]1(C(=O)OC)CCCC1=O (stereo partly specified)	x	x	-3.5%[12.9 µM]	x	x	x
CN(C)CCNC(=S)Nc1ccccc1Cl	4.7%	-5.4	0.8%	u	-5.4%	-5.4
N#C/C(=C\c1ccc(N2CCOCC2)o1)C(=O)Nc1ccc(O)cc1	2.6%	67.6*	-3.7%	-15.7%	u	31.3*
Nc1c(C(=O)O)ccc2c1C(=O)c1ccccc1C2=O	x	21.7	1.1%	21.4%	7.1%	1.4
CCCc1nc([N+](=O)[O-])c(S(=O)(=O)c2ccccc2)n1CC(C)C	-3.8%	-5.3	1.5%	11.7µM*	9.28µM*	-2.5
O=C(c1nn2c(C(F)(F)F)cc(-c3cccs3)nc2c1Br)N1CCCc2ccccc21	24.7%	15.7	-3.2%	u	-7.0%	20.8*
Cc1ccc(CNC2=NCCS2)cc1	1.7%	80.6	-4.8%	3.29µM*	u	17.4*
Clc1ccc(C[n+]2cc(-c3ccccc3)n3c2CCC3)cc1Cl	1.5%	-14.6	1.2%	u	u	1.0
COc1cccc(NC(=O)CN2CCC(C)CC2)c1	2.4%	35.4*	0.7%	136.3%	x	29.8*
SMILES	NS1 inh	Shiga toxin inh	Giardia FBPA inh	Pf growth 96h	Pf growth 48h	Cycloheximide cs
CN(C)c1ccc(CNC(=O)CCc2ccc(S(=O)(=O)N3CCCCCC3)cc2)cc1	x	x	x	u	11.7µM*	x
S=C(NCCCNC(=S)Nc1ccccc1)Nc1ccccc1	-0.9%	16.8	4.4%	-5.3%	-8.2%	-1.8
Cc1cc([N+](=O)[O-])nn1CC(=O)N(C)C1CCCCC1	1.7%	-5.3	1.9%	19.0%	13.9%	1.4
CCOc1ccc(OCc2ccc(C(=O)N(CC)CC)cc2)cc1	x	121.9*	8.1%	-25.5%	21.9%	32.5*
CCN(CC)C[C@@H]1CCCCN1CC(=O)N1c2ccccc2C(=O)Nc2cccnc21	x	x	5.4%	x	x	x
O=S(=O)(Nc1cccnc1)c1ccc(Br)c2ccccc12	10.1%	-16.5	-4.4%	u	14.1%	-2.6
N#Cc1ccccc1OCC(=O)OCC(=O)NC1CC1	x	x	x	-4.8%	-3.3%	x
Cc1ccccc1OCCCC(=O)Nc1ccc2c(c1)OCO2	-8.5%	+	-7.7%	20.9%	7.6%	31.9*
Clc1ccc(-c2c[n+](Cc3cccc(Cl)c3)c3n2CCC3)cc1	10.1%	-6.0	-0.3%	0.262µM*	1.85µM*	-2.2
N#C/C(=C/c1ccc(N2CCCCC2)o1)C(=O)Nc1ccc(Cl)cc1	-5.2%	75.6*	-1.9%	63.6%	86.7%	34.5*
COC(=O)c1cccc(Cn2c(Cl)c(/C=N/NC(=O)c3ccccc3Cl)sc2=O)c1	16.1%	-8.2	-4.3%	4.65µM*	u	-4.5
CC1CN(C(=O)Cn2cc(S(=O)(=O)CC(=O)N3CCOCC3)c3ccccc32)CC(C)O1 (stereo unspecified)	4.5%	-9.7	x	-12.3%	8.6%	-2.6
c1cncc(-c2noc(-c3cccc4ccccc34)n2)c1	-6.0%	89.2*	-2.2%	x	79.8%	45.3*
Cc1ccc(/C(N)=N/OC(=O)CCC2CCCCC2)cc1	-32.9%	37.6	2.3%	u	15.9%	14.2*
O=C(Cc1noc2ccccc12)Nc1ccc2ccccc2c1	1.2%	69.3*	1.6%	48.3%	u	31.5*
CC(C)Cn1c(N)c(C(=O)COC(=O)c2cc(-c3ccco3)nc3ccccc23)c(=O)n(C)c1=O	u	-4.8	-19.7%	-5.7%[5.75 µM]	9.28µM*	-2.6
O=C(Cc1ccccc1)Nc1ccc(N2CCCCC2)cc1	-0.7%	82.6*	-3.0%	393.7%	243.2%	31.3*
CCC(C)[C@H](NC(=O)[C@@H]1CSC2c3ccccc3C(=O)N21)C(=O)N1CCCCC1 (stereo partly specified)	18.3%	-5.4	x	u	u	-1.8
O=C(Nc1ccc2c(c1)nc1n2CCSC1)c1ccccc1	-11.3%	43.4*	-21.3%	-1.5%[5.75 µM]	5.2%	40.3*
CC(C)NC(=S)NN=C1c2ccccc2-c2ccccc21	x	-6.4	1.5%	u	-18.0%	-1.9
CCC(=O)NC1=C(Nc2ccc(N)cc2)C(=O)c2ccccc2C1=O	6.9%	96.4*	u	u	u	27.4*
CCN1CCCC1Cn1c(-c2ccccc2)nc2c(NCCOC)nc(C)nc21 (stereo unspecified)	x	x	2.1%	x	x	x
CCOc1ccc2c(c1)[N+](C)(C)C(C)(C)C=C2C	x	-10.4	-1.3%	-23.9%	1.17µM*	-3.2
